The whole screen tested about 360,000 compounds, of which about 780 (0.22%) were called active. This is one part of a sample in which actives are shown more often than they occur. Values without a mark were called inactive. Cut-off read from the data, not from the text of the source: active = inhibition above about 8.5% (passing the limit was not always enough); inconclusive = no clear call, values can overlap the other calls.

This assay concerns Mycobacterium tuberculosis FadD28 fatty-acid-AMP ligase. The experiment in a line: inhibitors of FadD28 bisubstrate probe binding, primary screen, biochemical, fluorescence polarization, single point (AID 588549). Particulars: at 12.5 µM, active compounds read high.
For `CCC(=O)Nc1nnc(S(=O)(=O)N(CC(C)C)c2ccccc2)s1`, the inhibition is -1.99%.
`COc1cc(/C=C2/C(=O)NN(c3cccc(Cl)c3)C2=O)cc(Br)c1O`: the inhibition is 14.2% (active).
Under `COc1ccc(C(CNC(=O)c2cccc(S(=O)(=O)Nc3ccccc3Cl)c2)N2CCOCC2)cc1` (stereo not drawn) stands 0.098%; under `Oc1c(Cl)cc(Cl)c(Cl)c1Cc1c(O)c(Cl)cc(Cl)c1Cl`, 65.8% (active); under `CC(Nc1ccccc1)c1cccnc1` (stereo not drawn), -4.94%.
Then `COc1ccccc1C(=O)NC(=S)NC12CC3CC(CC(C3)C1)C2`, with -0.832%; and `O=C(COC(=O)c1cccc(Cl)c1)NC(=O)NCc1ccccc1`, with -1.95%; and `O=C(COC(=O)CNS(=O)(=O)c1ccc(F)c(F)c1F)NC1CCCC1`, with -2.7%.
Then `CC1(C)CC(=O)C=C(NCc2ccncc2)C1`, with 1.4%; and `COc1cc(C(O)c2nc(-c3cnn(C)c3)cs2)ccc1F` (stereo not drawn), with -2.58%; and `c1ccc(CCN2CN=C(Nc3nc4ccccc4o3)NC2)cc1`, with -1.13%.
As for `Cc1ccc(NC(=O)CN2C(=O)NC(C)(c3ccc(Cl)cc3)C2=O)c(Br)c1` (stereo not drawn), the inhibition was -1.17%.
Then `O=C(Nc1c2c(nn1-c1ccccc1)CS(=O)(=O)C2)C1CCCC1`, with -0.538%; and `CC(C)CC(N=C1NC(C)(C)Cc2ccccc21)C(=O)O` (stereo not drawn), with -3.18%.
Under `Cc1nc(NC(=O)CN(C)S(=O)(=O)c2ccc(Cl)cc2)sc1C` stands 0.291%; under `O=C1Nc2cc(Cl)c(Cl)cc2N(O)N1c1cc(Cl)cc(Cl)c1`, -1.95%; under `C/C(=N\Nc1cccc(C(=O)O)c1)c1ccc2c(c1)Nc1ccccc1S2`, 13.8% (active).
Then `O=C(Cc1ccc([N+](=O)[O-])cc1)NCCS(=O)(=O)N1CCN(c2ccccc2)CC1`, with -0.717%; and `CCOC(=O)c1ccccc1N1C(=O)C2Sc3[nH]c(=O)sc3C(/C=C/c3ccccc3)C2C1=O` (stereo not drawn), with 0.286%; and `COc1ccc(NC(=O)CN(C)C(=O)c2cccc(S(=O)(=O)N3CCN(c4ccccc4)CC3)c2)cc1`, with -1.23%.
Consider `OC(CNC1CCCC1)COc1ccc(F)cc1` (stereo not drawn), for which the inhibition was -4.58%.
For the compound `CC12CCC(=O)N1C(C(=O)Nc1ccc(F)c(F)c1F)CS2` (stereo not drawn), the inhibition is -2.85%.
Then `O=C(OCC(=O)N1CCN(c2ccccc2)CC1)c1ccc([N+](=O)[O-])s1`, with 0.124%.
Under `COCCNC(=O)Nc1ccc2nc(-c3ccco3)c(-c3ccco3)nc2c1` stands 20.8% (active).
Under `COc1ccccc1OCCC(=O)OCC(=O)NCc1ccccc1` stands -1.13%; under `O=S(=O)(Nc1ccc2nc(-c3ccco3)[nH]c2c1)c1ccccc1`, -2.01%; under `CC(C)CC(=O)Nc1nnc(S(=O)(=O)N(C)c2ccc(Cl)cc2)s1`, 19.6% (active).
With `COc1ccc(N2C(=O)/C(=C/c3ccco3)C(=O)NC2=S)cc1`, the inhibition was 32.5% (active).
Then `COc1ccc(C(=O)NCC2CCCO2)cc1S(=O)(=O)NCc1ccc(Cl)cc1` (stereo not drawn), with -1.14%; and `O=C(Nc1ccc(N2CCOCC2)c(Cl)c1)c1ccc(S(=O)(=O)N2CCOCC2)cc1`, with -1.1%.
Under `CS/C(=C\[N+](=O)[O-])Nc1ccc(C)cc1` stands 2.23%.
Under `CCN(CC)C(=O)C1=C(C)N(Cc2ccc(F)cc2)C(=O)C(CC(=O)NC2CCCC2)C1` (stereo not drawn) stands -3.83%; under `CC/C(=N\NC(=O)c1ccccc1Cl)c1ccc(Br)s1`, -2.73%; under `COc1ccc(Br)cc1/C=N/Nc1ccc(S(=O)(=O)Nc2ccccc2C(=O)O)cc1[N+](=O)[O-]`, -1.21%.
For the compound `CCCCN1C(=O)C(CC(=O)NCc2cccs2)CC(C(=O)N2CCOCC2)=C1C` (stereo not drawn), the inhibition is -1.02%.
Then `Nc1ncc(CN2CCCC(C(=O)Nc3ccc(-c4ccco4)cc3)C2)cn1` (stereo not drawn), with -5.68%; and `CCC(C)C(CO)NC(=O)/C=C/[C@H]1O[C@@H](n2cnc3c(NC(=O)c4ccccc4)ncnc32)[C@H](O)[C@@H]1O` (stereo partly drawn), with -0.392%.
Under `CCc1nc2c(OCCOc3ccccc3)cccn2c1N(C)C(=O)c1cccs1` stands -4.76%; under `CC1CCN(c2ccc(C(=O)Nc3nnc(C4CC4)s3)cc2[N+](=O)[O-])CC1`, -1.32%; under `COc1ccccc1CCCNC(=O)C1CCC(=O)N(CCN2CCOCC2)C1` (stereo not drawn), -0.246%.
Then `CC1CCCCC1NC(=O)c1cc(=O)[nH]c2ccccc12` (stereo not drawn), with -0.133%; and `Cc1ccc(S(=O)(=O)N(C)C)cc1NC(=O)COC(=O)c1c(C)noc1C`, with -3.04%; and `COc1cc2c(C(=O)O)c(C)n(C)c2c2ccccc12`, with 2.25%.
In the case of `CSC1=NC2(C)CCCCC2C12C=CC(=O)C=C2` (stereo not drawn), the inhibition is -1.74%.
Turning to `CC(=O)N1CCN(S(=O)(=O)c2ccc(C)c([N+](=O)[O-])c2)C1C(C)C` (stereo not drawn), the inhibition is -3.8%.
Then `CCOCN(C(=O)Cn1c(C(C)O)nc2ccccc21)c1c(C)cccc1CC` (stereo not drawn), with -5.11%; and `O=Nc1c(O)cc(O)c2ccccc12`, with -1.75%; and `COc1ccccc1NC(=O)CSc1nnc(Cn2nnc(-c3ccccc3)n2)n1-c1ccccc1`, with -2.49%.
Under `Nc1cc(C(=O)N2CCN(c3ccccc3Cl)CC2)ccc1N1CC2CC(C1)c1cccc(=O)n1C2` (stereo not drawn) stands 0.263%; under `COc1cccc(/C=N/Nc2ccc(S(=O)(=O)Nc3ccccc3C(=O)O)cc2[N+](=O)[O-])c1O`, 35.4% (active).
Under `Cc1ccc(S(=O)(=O)N(C)c2ccc(OCC(=O)OCc3ccc(C#N)cc3)cc2)cc1` stands -1.59%.
Take `C[C@H]1CN([C@@H](C)CO)C(=O)c2cc(C3=CCCCC3)cnc2O[C@@H]1CN(C)C(=O)Cc1ccccc1`: the inhibition was -1.03%.
Then `CO[C@@H]1[C@@H](OC(N)=O)[C@@H](O)C(Oc2ccc3c(O)c(NC(=O)c4ccc(O)c(CC=C(C)C)c4)c(=O)oc3c2C)OC1(C)C` (stereo partly drawn), with -2.46%.
Then `COCCNC(=O)CCCn1c(=O)c2ccccc2n(Cc2cccc([N+](=O)[O-])c2)c1=O`, with -2.03%; and `O=C(O)c1ccc(N/N=C/c2ccc3ncccc3c2)cc1`, with -1.11%.
Then `CC(C)CNC(=O)C(=O)NCC(c1ccc2c(c1)OCO2)N1CCOCC1` (stereo not drawn), with -1.64%; and `O=C(Nc1cc(=O)[nH]c2ncnn12)c1ccccc1Cl`, with 0.264%; and `OC1CN=C2Sc3ccccc3N2C1` (stereo not drawn), with -1.93%.
For the compound `COC(=O)c1ccc(CNC(=O)c2ccc(S(=O)(=O)N3CCCCCC3)cc2)cc1`, the inhibition was 1.15%.
Under `COc1ccc(OC)c(C(=O)c2coc3ccc(O)c(CN4CCOCC4)c23)c1` stands -2.66%; under `COC(=O)C1CC2=C(CC(C)(C)CC2=O)N(c2ccccc2)C1=O` (stereo not drawn), 1.35%.
Then `CC(C)CCN1NC2(CCC(C)CC2)NC1=S` (stereo not drawn), with -3.86%.
Then `COc1cc(CNCc2ccc(OC)c3ccccc23)cc(OC)c1OC`, with -0.377%.
On to `COc1ccc(C(=O)NCc2ccc(C)cc2)cc1S(=O)(=O)N1CCCC1`, for which the inhibition is 28% (active).
In the case of `COc1cccc(N2C(=O)NC(=O)/C(=C\c3ccc([N+](=O)[O-])s3)C2=O)c1`, the inhibition is 16.4% (active).
Under `COc1ccc(OC)c(S(=O)(=O)N(C)CC(=O)N2CCN(c3ccccc3)CC2)c1` stands -3.85%; under `CC(=O)c1nn(-c2cccc(C(F)(F)F)c2)c(=O)[nH]c1=O`, -2.32%; under `COC(=O)c1ccc(CSc2nnc(NC(C)C)s2)cc1`, -3.65%.
`COc1ccc(S(=O)(=O)NC(=O)C2(C)CCN2C(=O)COc2ccc(Cl)cc2)cc1` (stereo not drawn): the inhibition is -5.43%.
Under `COCCN(CCOC)c1nc(N)c2c(N)nc3c(c2c1C#N)CC(=O)N3Cc1ccc(Cl)cc1` stands 39.6% (active).
Then `N#C/C(=C/c1ccc(N2CCCCC2)o1)C(=O)NCCc1c[nH]c2ccccc12`, with -1.59%.
Then `Cc1cccc(C)c1NC(=O)CS(=O)CC(=O)N1CCN(c2ccccc2)CC1` (stereo not drawn), with 0.692%; and `O=C(CSc1n[nH]c(=O)n1-c1ccccc1)Nc1ccccc1C(F)(F)F`, with -1.05%.
Take `CCCC(=O)Nc1ccc2c(c1)nc1n2CCSC1`: the inhibition was -0.77%.
Under `O=C(Nc1cccc(-c2cccc(Cl)c2)c1)C1CCN(C2CCC2)CC1` stands -25.6%; under `Cc1cc(OCC(=O)N2CCN(c3ncccn3)CC2)ccc1Cl`, -3.44%; under `C=C1c2c(Cl)ccc(O)c2C(O)=C2C(=O)[C@]3(O)C(O)=C(C(N)=O)C(=O)[C@@H](N(C)C)[C@@H]3[C@@H](O)C12` (stereo partly drawn), 11.1% (active).
Under `O=C(Cn1ccc([N+](=O)[O-])n1)NCc1cccs1` stands -2.06%; under `O=S(=O)(NCCCCCCNS(=O)(=O)c1c(F)cccc1F)c1ccc2c(c1)OCCO2`, -2.1%; under `NNC(=O)COc1ccc(C2SCCS2)cc1`, -1.11%.
As to `COc1cccc(C2CC(c3ccccc3)=NN2S(=O)(=O)c2ccccc2)c1OC` (stereo not drawn), the inhibition was 9.71% (active).
Under `Cn1c(=O)n(CCc2ccccc2)c(=O)c2c1nc1n2CCCN1c1ccccc1` stands -3.89%; under `Cc1ccc(S(=O)(=O)N2CCOCC2)cc1NC(=O)CSc1nnc(N)s1`, 1.4%; under `COc1ccc(Cl)cc1NC(=O)CN(C)C(=O)c1cn(-c2ccccc2)nc1-c1cccs1`, -1.26%.
Under `O=C(C1Cc2ccccc2CN1C(=O)c1ccco1)N1CCN(c2ccccc2)CC1` (stereo not drawn) stands -0.0045%; under `CCN(CC)C(CNC(=O)CSc1nnnn1-c1cccc(F)c1)c1ccco1` (stereo not drawn), -0.979%; under `CCNC(=O)NC(=O)C(C)OC(=O)C1CCN(S(=O)(=O)c2ccccc2F)CC1` (stereo not drawn), -0.363%.
For `COc1c(O)cc2oc(-c3ccc(O)c(O)c3)cc(=O)c2c1O`, the inhibition is 13.9% (active).
